Active and inactive are the calls of the source. Unless noted, the rule behind the calls is not given here.

Assay [1] in a line: compound effects on lung adenocarcinoma cell viability – A549, calcein-AM fluorescence, 48 h, basal, profiling panel (AID 1162). Note: test concentration not given here. Particulars: higher = more signal.
Assay [2] in a line: compound effects on differentiated 3T3-L1 adipocyte viability – cell-based, 3T3-L1 adipocytes, calcein-AM fluorescence, 48 h, basal, profiling panel (AID 1163). Note: test concentration not given here. Particulars: 3T3-L1 adipocytes viability, higher = more signal.
Assay [3] in a line: compound effects on hepatocellular carcinoma cell viability – HepG2, calcein-AM fluorescence, 48 h, basal, profiling panel (AID 1164). Note: test concentration not given here. To be noted: higher = more signal.
Assay [4] can be described thus: compound effects on multiple myeloma cell viability – MM1S, calcein-AM fluorescence, 48 h, basal, profiling panel (AID 1165).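 Note: viability of MM1S multiple myeloma cells under basal unstimulated conditions; test concentration not given here.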 To be noted: higher = more signal.
The nature of assay [5]: calcein-AM signal in unstimulated myeloma cells – cell-based, calcein-AM fluorescence, 48 h, PK04 Diversity Set, profiling panel (AID 1166).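 Note: cells grown under basal conditions without added stimulus; test concentration not given here.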 Particulars: RPMI8226 myeloma viability, higher = more signal.
Assay [6] in a line: JC-1 mitochondrial signal, unstimulated HepG2 cells – cell-based, JC-1 fluorescence, 24 h, 100 nL compound, profiling panel (AID 1167). Note: test concentration not given here. Particulars: HepG2 mitochondrial potential, higher = more signal.
The nature of assay [7]: JC-1 mitochondrial signal, unstimulated adipocytes – cell-based, JC-1 fluorescence, 3T3-L1 adipocytes, 24 h, 100 nL compound, profiling panel (AID 1168). Note: test concentration not given here. To be noted: JC-1 mitochondrial fluorescence, higher = more signal, called active from +8 up or from −8 down.
The nature of assay [8]: JC-1 mitochondrial signal, unstimulated myeloma cells – cell-based, JC-1 fluorescence, RPMI8226, 24 h, 100 nL compound, profiling panel (AID 1169). Note: test concentration not given here. To be noted: JC-1 mitochondrial potential fluorescence, higher = more signal.
Assay [9] is described as follows: JC-1 mitochondrial signal, unstimulated MM1S myeloma – cell-based, JC-1 fluorescence, 24 h, 100 nL compound, profiling panel (AID 1170). Note: test concentration not given here. To be noted: MM1S mitochondrial potential, higher = more signal.
Assay [10] in a line: resazurin metabolic signal in A549 cells – cell-based, resazurin fluorescence, 24 h, PK04 Diversity Set, profiling panel (AID 1171). Note: test concentration not given here. Particulars: A549 viability, higher = more signal, called active from +8 up or from −8 down.
A short description of assay [11]: resazurin metabolic signal in HepG2 cells – cell-based, resazurin fluorescence, 24 h, PK04 Diversity Set, profiling panel (AID 1172). Note: test concentration not given here. To be noted: HepG2 viability, higher = more signal. Background: Resazurin is reduced to fluorescent resorufin, in cell work by metabolically active cells.
Assay [12] in a line: budding yeast growth changes without added modifier – OD600, strain BY4716, 24 h, basal condition, primary screen (AID 1173). Particulars: S. cerevisiae BY4716 growth, OD600, 24 h; higher = more signal, called active from +8 up or from −8 down.
A short description of assay [13]: viability profiling in MM1S myeloma cells – cell-based, resazurin fluorescence, basal, 24 h, PK04 Diversity Set, profiling panel (AID 1174). Note: test concentration not given here. To be noted: higher = more signal, called active from +8 up or from −8 down.
The target of assay [14] is Dihydroorotate dehydrogenase (quinone), mitochondrial (Plasmodium falciparum (isolate 3D7)) (UniProt Q08210). The assay can be described thus: inhibition of P. falciparum DHODH – biochemical, C-terminal His tag, absorbance 600 nm, primary screen (AID 1175).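 Note: recombinant parasite enzyme with a five histidine tag at its C terminus; test concentration not given here.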 To be noted: PfDHODH enzyme, DCIP absorbance 600 nm; higher = more signal, called active from +8 up or from −8 down.
Dihydroorotate dehydrogenase (quinone), mitochondrial (Plasmodium falciparum (isolate 3D7)), sequence (Q08210 whole entry, looked up): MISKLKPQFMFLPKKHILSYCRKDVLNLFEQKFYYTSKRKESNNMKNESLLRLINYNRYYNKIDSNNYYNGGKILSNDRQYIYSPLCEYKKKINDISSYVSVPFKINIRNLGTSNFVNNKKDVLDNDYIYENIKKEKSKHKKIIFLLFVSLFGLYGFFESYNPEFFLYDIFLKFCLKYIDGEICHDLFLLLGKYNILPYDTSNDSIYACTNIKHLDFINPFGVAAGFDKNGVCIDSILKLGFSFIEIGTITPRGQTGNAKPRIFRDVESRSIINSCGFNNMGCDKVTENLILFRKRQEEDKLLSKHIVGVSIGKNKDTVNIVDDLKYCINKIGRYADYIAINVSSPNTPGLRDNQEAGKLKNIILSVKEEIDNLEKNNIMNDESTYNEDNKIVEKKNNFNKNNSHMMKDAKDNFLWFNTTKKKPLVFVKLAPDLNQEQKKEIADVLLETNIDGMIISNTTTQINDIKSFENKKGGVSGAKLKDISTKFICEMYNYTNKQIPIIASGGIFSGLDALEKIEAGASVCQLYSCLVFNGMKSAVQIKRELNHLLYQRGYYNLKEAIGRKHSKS

Assay [15] can be described thus: inhibition of PAO1 biofilm formation – strain PAO1, LB-PBS medium, absorbance 600 nm, primary screen (AID 1176). Note: test concentration not given here. Particulars: P. aeruginosa PAO1 growth/biofilm, A600, 12 h; higher = more signal.
Assay [16] is described as follows: growth modulation of vineyard yeast isolate – strain RM11-1a, OD600, basal, 24 h, primary screen (AID 1177).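 Note: cultures grown under basal conditions with no added stressor; test concentration not given here.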 To be noted: S. cerevisiae RM11-1a growth, OD600, 24 h; higher = more signal, called active from +8 up or from −8 down.
The nature of assay [17]: growth of efflux-deficient E. coli DRC39 – strain DRC39, OD650, 24 h, E. coli filamentation inducers, primary screen (AID 1178).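 Note: growth measured as culture turbidity by optical density at 650 nm; test concentration not given here.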 Particulars: E. coli DRC39 acrAB, higher = more signal, called active from +8 up or from −8 down.
Assay [18] can be described thus: growth of efflux-deficient E. coli DRC39 – strain DRC39, OD650, 48 h, E. coli filamentation inducers, primary screen (AID 1179).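 Note: screen aims at cell division blockers that make cells filament.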 To be noted: E. coli DRC39 delta-acrAB growth, higher = more signal, called active from +8 up or from −8 down.
The nature of assay [19]: viability profiling in RPMI8226 myeloma cells – cell-based, resazurin fluorescence, basal, 24 h, PK04 Diversity Set, profiling panel (AID 1180).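 Note: RPMI8826 multiple myeloma cell line at 5000 cells per well; test concentration not given here.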 To be noted: higher = more signal.
The target in assay [20] is E3 ubiquitin-protein ligase XIAP (Homo sapiens) (UniProt P98170). The assay can be described thus: small molecules binding XIAP protein – biophysical, small-molecule microarray, fluorescence 635 nm, primary screen (AID 1181).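 Note: score merges 667 nm emission and signal to noise over triplicate slides.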 Particulars: higher = more signal.
E3 ubiquitin-protein ligase XIAP (Homo sapiens), sequence (P98170 whole entry, looked up): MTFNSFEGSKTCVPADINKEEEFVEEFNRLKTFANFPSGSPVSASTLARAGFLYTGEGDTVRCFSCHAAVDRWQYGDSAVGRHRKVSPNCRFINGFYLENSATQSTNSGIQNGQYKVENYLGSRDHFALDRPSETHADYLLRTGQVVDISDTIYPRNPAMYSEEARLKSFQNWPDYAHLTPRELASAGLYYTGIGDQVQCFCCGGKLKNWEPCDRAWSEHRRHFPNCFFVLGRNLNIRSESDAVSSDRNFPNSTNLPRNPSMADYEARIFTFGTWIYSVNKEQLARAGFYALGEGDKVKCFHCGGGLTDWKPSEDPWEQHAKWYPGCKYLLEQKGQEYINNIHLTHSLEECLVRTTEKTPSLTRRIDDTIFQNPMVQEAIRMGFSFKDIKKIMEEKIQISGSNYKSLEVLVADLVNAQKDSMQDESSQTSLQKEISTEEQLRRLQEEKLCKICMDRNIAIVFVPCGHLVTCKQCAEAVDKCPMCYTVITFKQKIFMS

Regarding `O=C1O[C@H](c2ccccc2)[C@H](c2ccccc2)N2[C@H]1[C@@H](C(=O)O)[C@]1(C(=O)Nc3ccc(C#CC4=CCCCC4)cc31)[C@H]2c1ccc(OCCO)cc1`, the z-score is 0.199 in assay [1]; -0.774 in assay [2]; 0.122 in [3]; -2.72 in [4]; -4.06 in assay [5]; -4.3 in assay [6]. The z-score in [7] is -3.28 (inactive); in assay [8], -0.949; in assay [9], -1.53; in assay [10], 0.729 (inactive); in [11] it was 0.732; in assay [12], 0.0899 (inactive). Besides, the z-score is 0.533 (inactive) in assay [13]; 3.39 (inactive) in [15]; 1.26 (inactive) in [16]; 0.668 (inactive) in [17]; -0.175 (inactive) in assay [18]; -0.219 in assay [19]. Also, the composite z-score in assay [14] is -14.1 (active); in assay [20] it was -0.271.
As for `COC(=O)[C@@]1(Cc2ccccc2)[C@H]2c3cc(C(=O)N(C)C)n(Cc4cc(C)n(C)n4)c3C[C@H]2CN1C(=O)c1ccccc1`, the z-score in [1] was -0.997; in [2], 0.461; in assay [3], 0.0271; in assay [4], -0.47; in [5] it was -0.965; in assay [6] it was 1.17. Besides, the z-score in assay [7] was -1.24 (inactive); in [8], -0.0807; in [9], 0.0916; in assay [10] it was -0.236 (inactive); in [11], -1.03; in assay [12] it was 0.289 (inactive). Moreover, the z-score was -0.99 (inactive) in assay [13]; 0.687 (inactive) in [15]; -0.211 (inactive) in [16]; -1.12 (inactive) in assay [17]; -0.944 (inactive) in assay [18]; -0.566 in assay [19]. The composite z-score is -0.857 (inactive) in [14] and 0.0737 in assay [20].
In the case of `O=C1C[C@@](C(=O)NC2CC2)(c2ccc([N+](=O)[O-])cc2)[C@@H](c2ccc(CO)cc2)N1CC12CC3CC(CC(C3)C1)C2`, the z-score is -1.14 in assay [1]; 0.781 in assay [2]; -1.94 in assay [3]; -2.07 in assay [4]; -3.09 in assay [5]; -0.881 in [6]. Further, the z-score is -0.199 (inactive) in [7]; -0.507 in assay [8]; -0.214 in [9]; -1.45 (inactive) in [10]; -0.494 in assay [11]; -0.369 (inactive) in [12]. Besides, the z-score in assay [13] is -2.23 (inactive); in assay [15], -0.273 (inactive); in assay [16] it was 0.0982 (inactive); in [17], -0.284 (inactive); in [18], 0.466 (inactive); in assay [19], -3.25. The composite z-score was 0.117 (inactive) in assay [14] and 0.0975 in assay [20].
In the case of `COCCOC(=O)N1C(=O)[C@@]2(c3cc(C#CCC(C(=O)OC)C(=O)OC)ccc31)[C@H](c1ccc(O)cc1)N1[C@H](c3ccccc3)[C@H](c3ccccc3)OC(=O)[C@H]1[C@@H]2C(N)=O`, the z-score in assay [1] was -0.78; in [2], 0.618; in [3] it was -0.568; in [4], -2.89; in [5] it was -3.48; in [6], -1.63. For the same compound, the z-score in assay [7] is -0.791 (inactive); in [8], -0.799; in [9], 0.0557; in assay [10] it was -0.195 (inactive); in assay [11], -0.2; in assay [12] it was -0.235 (inactive). For the same compound, the z-score in [13] is -0.0347 (inactive); in [15] it was 1.28 (inactive); in [16], 0.332 (inactive); in assay [17], -0.319 (inactive); in assay [18], -0.586 (inactive); in [19], -0.777. In addition, the figures for the composite z-score in assay [14] and in assay [20] were -0.181 (inactive) and 0.098, respectively.
As for `[N-]=[N+]=NCc1ccccc1C[C@]1(C(=O)O)N=C(c2ccc(OCCCO)cc2)O[C@H]1c1ccccc1`, the z-score is -0.755 in assay [1]; -0.4 in assay [2]; -0.509 in [3]; -1.19 in assay [4]; -0.388 in assay [5]; -1.62 in assay [6]. The z-score was 0.336 (inactive) in assay [7]; -0.179 in assay [8]; 0.181 in assay [9]; 0.0055 (inactive) in assay [10]; 0.922 in assay [11]; -2.17 (inactive) in [12]. In addition, the z-score was 0.111 (inactive) in [13]; 0.755 (inactive) in assay [15]; -0.923 (inactive) in assay [16]; -0.168 (inactive) in assay [17]; -0.429 (inactive) in assay [18]; 0.525 in assay [19]. Besides, the composite z-score in assay [14] was 0.732 (inactive); in assay [20] it was -0.0482.
Consider `CC(C)C(O)C1C=CC2C(=O)N(c3ccccc3)C(=O)C2N1Nc1ccc(C#N)cc1` (stereo not given), for which the z-score in assay [1] was -0.777; in [2], -0.289; in [3], -0.114; in assay [4], -0.0628; in [5], -1.15; in assay [6] it was -0.421. Besides, the z-score is -1.47 (inactive) in [7]; -0.775 in assay [8]; -0.44 in [9]; -0.796 (inactive) in [10]; -1.45 in assay [11]; -2.14 (inactive) in assay [12]. The z-score is -1.66 (inactive) in [13]; 1.11 (inactive) in assay [15]; -0.0111 (inactive) in assay [16]; -0.718 (inactive) in assay [17]; 0.0323 (inactive) in assay [18]; -0.47 in assay [19]. In addition, the composite z-score in [14] is -1.02 (inactive); in assay [20], 0.0073.
Consider `CCOC(=O)C[C@H]1[C@H](OC(=O)c2ccccc2-c2ccccc2)[C@@H](NC(=O)c2ccc3ccccc3c2)c2cc(OCCCO)ccc2N1C(=O)c1ccc2ccccc2n1`, for which the z-score in assay [1] is 0.135; in assay [2] it was 0.487; in [3], -0.0645; in assay [4], -0.957; in [5], -0.442; in assay [6], 0.732. Also, the z-score in assay [7] was 2.16 (inactive); in assay [8] it was -0.337; in assay [9], -0.615; in assay [10], 0.735 (inactive); in assay [11], 1.33; in assay [12] it was 0.682 (inactive). Besides, the z-score in assay [13] was 0.288 (inactive); in assay [15], -0.271 (inactive); in assay [16], 0.876 (inactive); in assay [17], 0.672 (inactive); in assay [18], 0.641 (inactive); in [19], 0.726. The composite z-score was 0.428 (inactive) in assay [14] and -0.144 in assay [20].
As to `COc1c(C)cc(-c2cc3c(c(-c4ccc(Oc5ccccc5)cc4)n2)[Si](C(C)C)(C(C)C)OC3)cc1C`, the z-score was -0.342 in assay [1]; -0.616 in assay [2]; 0.285 in assay [3]; -0.66 in [4]; -0.11 in assay [5]; -1.3 in assay [6]. Moreover, the z-score is -0.528 (inactive) in assay [7]; 0.103 in [8]; 0.0963 in assay [9]; 0.624 (inactive) in assay [10]; -0.566 in [11]; 2.09 (inactive) in assay [12]. Also, the z-score in assay [13] is -0.391 (inactive); in assay [15], 1.18 (inactive); in [16] it was 1.19 (inactive); in assay [17], -0.227 (inactive); in assay [18], -0.707 (inactive); in [19], -0.155. For the same compound, the composite z-score was 0.567 (inactive) in assay [14] and -0.187 in assay [20].
